# RORg inh: inhibitors of mouse ROR gamma transcriptional activity. Drosophila S2 Gal4-RORgamma UAS-luciferase reporter, 20 h. Potency, µM (highest dose often 53.6 µM), for the others: top-dose activity change, negative = inhibition, hits mostly inhibitors. 310,000 tested, 5.4% active; note: potency is the fitted concentration of half-maximal effect; % is set by controls: 0 for no effect and ±100 for the full control effect; nearly all actives have a fitted effect of over 60% in size
#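 A Gal4/UAS one-hybrid system in insect cells: metallothionein-promoter Gal4–ROR gamma fusion plus Photinus luciferase reporter. Copper sulfate 700 uM final, 20 hr ambient incubation, luminescent detection after 10 min with reagent.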
# Gal4-VP16 FLuc: inhibits Gal4-VP16 luciferase reporter, ROR gamma counter-screen. AID 2546. Potency, µM (highest dose often 53.6 µM), inactives show top-dose activity, negative = inhibition, most hits filed as inhibitors. Drosophila S2 Gal4-VP16 UAS-luciferase, luminescence, 20 h. 310,000 tested, 3.5% active;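 note: Gal4-VP16 expression switched on by copper sulfate through the metallothionein promoter; potency is the fitted concentration of half-maximal effect; % is set by controls: 0 for no effect and ±100 for the full control effect; nearly all actives have a fitted effect of over 50% in size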
# MBNL1 CUG block: MBNL1-poly(CUG) RNA binding inhibition; Q9NR56; TR-FRET MBNL1-His/biotin-(CUG)12 binding, 665/545 ratio; Potency, µM (top dose mostly 57.5 µM), without a hit: at the top dose activity change, negative = inhibition, actives largely listed as inhibitors; 280,000 tested, 0.036% active; AID 2675; active = well fitted inhibition curve with a large enough effect in the signal ratio, with a control signal flat, not every such curve was filed as active; inconclusive = small, poorly fitted or top-dose-only effect, or effect the other way, or a change in a side signal; inactive = no such curve, though single readings can be large or run the other way; the % refers to the signal ratio; note: potency is the fitted concentration of half-maximal effect; % is set by controls: 0 for no effect and ±100 for the full control effect
#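 TR-FRET readout: Ex 340 nm, 665/545 nm emission ratio, normalized to buffer-only (basal) and MBNL1-(CUG)12 controls. Complex of MBNL1-His with Biotin-(CUG)12, compounds 92 nM–58 uM, incubated 60 min at room temperature.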
# CBFb-RUNX1 inh: inhibitors of human CBF-beta and RUNX1 interaction; Q01196+Q13951; AlphaScreen CBFb-His/RUNX1-biotin binding, biochemical; Potency, µM (titrated, usually from 59.8 µM), for the others: at the highest dose activity, negative = inhibition, hits mostly inhibitors; 230,000 tested, under 10 active; note: % of control where 0% means no effect
#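 Room-temperature protein-protein interaction test with 30 nM each of His-tagged CBF-beta and biotinylated RUNX1, 15 min with compound, then 90 min with nickel plus streptavidin beads. Signal read in AlphaScreen mode.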
# Six1-Eya2 inh: inhibitors of human Six1/Eya2 interaction | Q15475+O00167 | AlphaScreen GST-Six1/His-Eya2 binding, biochemical; active compounds read low | activity change, % (no concentration beside the values) | 360,000 tested, 0.56% active | AID 651725; in the data active = activity change below about -65%; inconclusive = mostly about -30% to -63%; note: % is set by controls: 0 for no effect and ±100 for the full control effect
# Target sequence (O00167 whole entry, looked up): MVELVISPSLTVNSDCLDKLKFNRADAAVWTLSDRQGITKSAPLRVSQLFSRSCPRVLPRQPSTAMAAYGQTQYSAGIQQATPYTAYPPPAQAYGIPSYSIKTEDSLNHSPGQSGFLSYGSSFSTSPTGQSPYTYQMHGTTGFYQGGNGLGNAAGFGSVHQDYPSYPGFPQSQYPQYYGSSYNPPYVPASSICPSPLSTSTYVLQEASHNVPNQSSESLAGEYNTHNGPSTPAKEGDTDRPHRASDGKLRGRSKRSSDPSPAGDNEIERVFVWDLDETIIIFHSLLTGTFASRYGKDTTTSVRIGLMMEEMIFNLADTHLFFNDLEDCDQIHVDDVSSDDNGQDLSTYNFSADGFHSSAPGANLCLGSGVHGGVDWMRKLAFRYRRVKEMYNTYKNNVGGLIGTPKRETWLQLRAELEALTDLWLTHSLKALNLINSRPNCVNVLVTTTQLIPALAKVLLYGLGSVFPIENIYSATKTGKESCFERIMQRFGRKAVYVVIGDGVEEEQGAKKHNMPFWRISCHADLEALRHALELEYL
# Target sequence (Q15475 whole entry, looked up): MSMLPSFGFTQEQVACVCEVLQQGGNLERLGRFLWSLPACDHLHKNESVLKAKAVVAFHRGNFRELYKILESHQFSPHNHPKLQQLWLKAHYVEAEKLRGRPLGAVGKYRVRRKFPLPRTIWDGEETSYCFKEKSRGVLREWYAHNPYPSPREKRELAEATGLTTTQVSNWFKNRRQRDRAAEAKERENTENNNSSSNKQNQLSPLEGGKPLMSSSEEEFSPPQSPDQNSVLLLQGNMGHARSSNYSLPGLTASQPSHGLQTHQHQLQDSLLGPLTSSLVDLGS
#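 Six1/Eya2 binding was read as AlphaScreen signal after compounds were pinned into GST-Six1 plus His-tagged Eya2 (5X stock 250/500 nM) in pH 8.0 Tris/NaCl/TCEP buffer, beads added, then incubated 1 h, 37 C, dark.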
# CtBP-E1A inh: inhibitors of CtBP/E1A interaction; activity change, % (concentration not given with the values); AID 651724; AlphaScreen GST-E1A/His-CtBP binding, 1536-well; active compounds read low; 340,000 tested, 0.49% active; in the data active = activity change below about -65%; inconclusive = mostly about -30% to -63%; note: % is set by controls: 0 for no effect and ±100 for the full control effect
#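 In 5 uL wells, 23 nL compound meets equimolar GST-E1A and His-CtBP (5X stock 125 nM each) for 2 h, 37 °C. Beads (5X, 50 ug/mL) then 1 h, 37 °C, dark.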
# * marks the source's active call; other numbers are inactive results; u = inconclusive; x = not tested or not shown; ! = repeats disagree; [ ] = remark or other dose. Shown are actives, neighbours in structure and some others; about 5.5% of the full set was active somewhere. Unless noted, calls come from the whole dose curve; as a rule, active = well fitted curve in the direction sought with a large enough effect; inconclusive = small, poorly fitted or top-dose-only effect, or another doubt; inactive = no such curve, though single readings can be large; an effect the other way counts as inactive or inconclusive.
SMILES,RORg inh,Gal4-VP16 FLuc,MBNL1 CUG block,CBFb-RUNX1 inh,Six1-Eya2 inh,CtBP-E1A inh
C/C(=N\NC(=S)NCc1ccccc1)c1ccc(C#N)cc1,2.8µM*,7.1µM*,1%,5%,-3,5
Cc1cc(N2CCN(c3ccc([N+](=O)[O-])c4cccnc34)CC2)c2ccccc2n1,13µM*,7.1µM*,x,-4%,4,26
C/C(=N/NC(=O)c1ccc(Br)o1)c1cccs1,u,u,14%,x,2,-1
N=C1SCC(=O)N1/N=C/c1ccccc1,11µM*,u,-3%,-6%,4,1
C=CCN1c2ccccc2[C@]23C[C@@H](C(=O)OC)N(S(=O)(=O)c4ccc(C(F)(F)F)cc4)C2=NC(C(=O)OC)=C(C(=O)OC)[C@H]13,x,x,x,-5%[13.1 µM],x,x
C=CCn1c(-c2ccc(OC)c(OC)c2)cs/c1=N\c1ccccn1,u,u,u,-11%,-11,4
O=C1c2ccccc2C(c2nnnn2-c2ccc3c(c2)OCCO3)N1CCCN1CCOCC1 (configuration not stated),x,x,x,x,7,-6
Cc1cccc(NC(=O)CSc2cccc3cccnc23)c1C,-39%,-8%,17%,x,u,-79*
O=C(N/N=C/c1ccc(O)c(O)c1)NC12CC3CC(CC(C3)C1)C2,-17%,-8%,9%,x,-9,-11
CN(C)c1ccc(/C=C/CNC[C@H]2O[C@@H](n3ccc(N)nc3=O)[C@H](O)[C@@H]2O)cc1,x,x,x,x,13,-18
CCC1=C2CC[C@H]3C(=O)NC(=O)[C@H]3[C@H]2[C@@]2(Cc3ccccc3)C(=NCC3CC3)OC(=O)N2C1=O,0%,-2%,x,5%,x,x
CCc1nc(NC(C)C)c2oc3ccccc3c2n1,13µM*,-1%,16%,12%,-1,10
O=C(N/N=C\c1ccc(CNS(=O)(=O)c2ccccc2)o1)C(=O)Nc1ccc(F)cc1,u,16%,-11%,6%,3,7
CC(C)(C)c1ccc(NC(=O)c2ccsc2)cc1,-28%,7.9µM*,-1%,4%,7,10
C/C(=N\NC(=O)c1ccccc1)c1ccc(C)c([N+](=O)[O-])c1,6%,u,31%,5%,-3,0
COc1ccc(OC2C(O)COC2/C=C/c2ccccc2)cc1 (configuration not stated),11%[10 µM],10%[10 µM],x,4%[13.1 µM],x,x
CCN(CC)S(=O)(=O)c1cccc(C(=O)N/N=C(\C)c2ccc(O)cc2O)c1,13µM*,6%,3%,-17%,-67*,u
CN(C)CCCN(C(=O)c1cc2cc([N+](=O)[O-])ccc2s1)c1nc2cc3c(cc2s1)OCCO3,x,x,x,x,-18,u
c1ccc(OCCN2CCN(C(c3ccccc3)c3ccccc3)CC2)cc1,-9%,-21%,-4%,x,-18,-24
Cc1cc(C)nc(N(C#N)CN2C(=O)c3ccccc3S2(=O)=O)n1,13µM*,u,-4%,6%,7,1
O=C(N/N=C/c1cc([N+](=O)[O-])ccc1O)c1cccc2ccccc12,2.8µM*,2.2µM*,12%,x,x,x
CCOC(=O)N1N=C(C)CC1(O)c1ccc(Cl)cc1 (configuration not stated),-16%,4%,-7%,-19%,2,0
N#C/C(=N\Nc1cccc([N+](=O)[O-])c1)C(=O)c1ccc(Br)cc1,4.5µM*,5µM*,3%,u,-16,4
COc1ccc(-n2c(SCC(=O)Nc3cccc4ccccc34)nc(O)cc2=O)cc1,35µM*,12%,21%,-3%,0,-1
Cc1cccc(NC(=O)CSc2nnc(C3CC3)n2CC2CCCO2)c1 (configuration not stated),-6%,0%,2%,x,13,-4
SMILES,RORg inh,Gal4-VP16 FLuc,MBNL1 CUG block,CBFb-RUNX1 inh,Six1-Eya2 inh,CtBP-E1A inh
Cc1cc(C(=O)N/N=C\c2cc(C(C)(C)C)ccc2O)n[nH]1,2.2µM*,5.6µM*,0%,x,u,-68*
O=C1c2ccccc2CC[C@H]1CNCCc1ccc(O)cc1,14µM*,11µM*,x,-4%[21.7 µM],x,x
CC1Sc2ccc(S(=O)(=O)CCC(=O)NC3CCCC(C)C3C)cc2NC1=O (configuration not stated),-9%,5%,4%,x,5,x
Cc1ccc(NC(=S)NC(=O)C2CCC2)cc1C,2.2µM*,2.8µM*,0%,x,2,9
Cc1cc(Nc2ncc(Cl)cc2Cl)n(-c2ccccc2C)n1,8.9µM*,u,u,0%,6,17
CC(C)(C)OC(=O)[C@H](Cc1ccccc1)NC(=O)c1nc[nH]c1C(=O)NCc1ccccc1,11µM*,16µM*,-8%,9%,-11,-3
N#CCCN(Cc1cccnc1)C(=S)NC(=O)c1ccccc1,x,x,x,x,3,10
COC(=O)c1ccc2c(c1)C(=O)/C(=C/c1ccc(O)cc1)O2,0.22µM*,1.6µM*,u,11%,7,7
Cc1ccc(NC(=S)NNC(=O)CSc2nnc(-c3ccc(Cl)cc3)n2C2CCCCC2)cc1,11µM*,u,-6%,-13%,-2,-1
C[C@@H]1[C@H]2CCCC[C@H]2CN(C(=O)OC(C)(C)C)[C@@H]1c1cn(Cc2ccccc2)c2ccc(F)cc12,x,x,x,x,-1,0
NC(=O)c1cc(S(=O)(=O)Nc2cccc(Cl)c2)cs1,23%,-7%,-3%,x,11,6
O=C1NC2(CCCCCC2)N=C1c1ccc(Br)cc1,2%,-3%,4%,3%,-3,x
Cc1cc(C)cc(NC(=S)NCc2cccs2)c1,2.2µM*,11µM*,-4%,-1%,4,6
N#Cc1c(N)nc(SCc2ccccc2)c(C#N)c1-c1ccco1,u,7.9µM*,72%,7%,-8,11
Cc1nnc(N/N=C/c2cc(C)n(-c3ccc(F)cc3)c2C)n1N,11µM*,u,-11%,-11%,-16,-12
O=C(CSc1nc2ccc(Cl)cc2[nH]1)Nc1ccc2c(c1)CCC2,u,u,12%,0%,0,6
Cc1nc(NC(=O)c2ccco2)sc1C(=O)O,7.1µM*,11µM*,-4%,x,4,3
CCOC(=O)CCN1C(=O)[C@H]2[C@H]3[C@H](O)[C@H](O)C/C(=N/NC(=O)OCc4ccccc4)[C@@H]3CC[C@@H]2C1=O,17%[10 µM],-6%[10 µM],x,-3%[13.1 µM],x,x

# Bioassay records: PubChem BioAssay, National Center for Advancing Translational Sciences (NCATS)
